Records with an inconclusive call do not appear. Active and inactive are the calls of the source. Rule for the calls: active = hit-call score of the fitted dose curve at least 0.9, where 1 is the maximum; inconclusive = response in the unintended direction; inactive = score below 0.9.
Biological target: Androgen receptor (Homo sapiens) (UniProt P10275)
Assay: ATG_AR_TRANS: Attagene TRANS-FACTORIAL HepG2 Assay for human Androgen Receptor (AR) (AID 2282973)
Conditions: HepG2 Attagene TRANS-FACTORIAL AR reporter transcription
How it was run: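 Chimeric nuclear receptor–Gal4 activity was assessed in human HepG2 hepatocytes after 24 h chemical dosing. Induced reporter mRNA was detected via labelled RT-PCR fragments on capillary electrophoresis, and gain of signal was analysed against DMSO.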

Androgen receptor (Homo sapiens), sequence (P10275 whole entry, looked up): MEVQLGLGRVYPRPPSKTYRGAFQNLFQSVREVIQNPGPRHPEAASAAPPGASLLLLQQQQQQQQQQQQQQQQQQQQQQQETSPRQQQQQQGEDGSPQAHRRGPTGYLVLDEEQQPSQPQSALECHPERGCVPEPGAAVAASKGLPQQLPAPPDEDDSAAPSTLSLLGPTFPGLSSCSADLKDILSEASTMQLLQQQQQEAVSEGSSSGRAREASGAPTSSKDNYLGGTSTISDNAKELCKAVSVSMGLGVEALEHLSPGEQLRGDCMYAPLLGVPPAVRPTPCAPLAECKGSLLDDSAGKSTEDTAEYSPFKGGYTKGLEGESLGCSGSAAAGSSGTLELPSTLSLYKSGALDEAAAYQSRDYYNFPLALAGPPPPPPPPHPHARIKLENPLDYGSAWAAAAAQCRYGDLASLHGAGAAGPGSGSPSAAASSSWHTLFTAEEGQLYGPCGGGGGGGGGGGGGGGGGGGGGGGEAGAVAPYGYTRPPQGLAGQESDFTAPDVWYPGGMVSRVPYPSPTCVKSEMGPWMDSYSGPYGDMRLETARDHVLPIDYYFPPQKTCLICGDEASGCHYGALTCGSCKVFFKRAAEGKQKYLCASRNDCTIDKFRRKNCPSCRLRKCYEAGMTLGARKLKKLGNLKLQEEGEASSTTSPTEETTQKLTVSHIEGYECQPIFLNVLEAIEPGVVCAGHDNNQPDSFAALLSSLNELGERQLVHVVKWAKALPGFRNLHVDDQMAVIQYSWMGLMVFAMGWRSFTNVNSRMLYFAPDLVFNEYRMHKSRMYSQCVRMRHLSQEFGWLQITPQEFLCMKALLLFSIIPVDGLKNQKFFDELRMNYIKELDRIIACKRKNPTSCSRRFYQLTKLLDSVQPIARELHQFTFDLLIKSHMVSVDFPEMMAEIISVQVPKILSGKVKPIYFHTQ

Compound | outcome
CC(c1cc2ccccc2s1)N(O)C(N)=O (configuration not stated) | inactive
C=C(C)[C@@H]1CC=C(C)C(=O)C1 | inactive
COc1ccccc1C=O | inactive
CC(CC(C)(C)C)CC(C)(C)CC(C)(C)C (configuration not stated) | inactive
O=C(NO)c1ccccc1 | inactive
O=CN1CCOCC1 | inactive
C=CCOCC(CO)(CO)CO | inactive
COc1cc(/C=C/C(=O)CC(=O)/C=C/c2ccc(O)c(OC)c2)ccc1O | inactive
CCC1(C)C(=O)N(Cl)C(=O)N1Cl (configuration not stated) | inactive
O=c1cc(-c2ccccc2)oc2ccccc12 | inactive
c1ccc(Sc2ccccc2)cc1 | inactive
c1ccc2c(c1)CCC2 | inactive
O=C(Nc1ccccc1)c1cc([N+](=O)[O-])ccc1Cl | inactive
Cn1cccc1 | inactive
Cc1ccc(C2OC[C@@H]3OC(c4ccc(C)cc4)O[C@H]([C@H](O)CO)[C@@H]3O2)cc1 (some centres not stated) | inactive
CCCCCCc1ccc(N)cc1 | inactive
CC(=O)OCc1ccccc1 | inactive
